FLuc counter = inhibits or activates purified firefly luciferase, miR-21 counter-screen; 360,000 tested, 6.9% active; purified FLuc, Km substrates, luminescence inhibition; P08659; Potency, µM (highest dose often 57.5 µM), for inactives: at the highest dose activity change, negative = inhibition, actives largely listed as inhibitors;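 further: plate controls were vehicle for no effect and reference inhibitor for full effect; nearly all actives have a fitted effect of over 55% in size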
Target sequence (P08659 whole entry, looked up): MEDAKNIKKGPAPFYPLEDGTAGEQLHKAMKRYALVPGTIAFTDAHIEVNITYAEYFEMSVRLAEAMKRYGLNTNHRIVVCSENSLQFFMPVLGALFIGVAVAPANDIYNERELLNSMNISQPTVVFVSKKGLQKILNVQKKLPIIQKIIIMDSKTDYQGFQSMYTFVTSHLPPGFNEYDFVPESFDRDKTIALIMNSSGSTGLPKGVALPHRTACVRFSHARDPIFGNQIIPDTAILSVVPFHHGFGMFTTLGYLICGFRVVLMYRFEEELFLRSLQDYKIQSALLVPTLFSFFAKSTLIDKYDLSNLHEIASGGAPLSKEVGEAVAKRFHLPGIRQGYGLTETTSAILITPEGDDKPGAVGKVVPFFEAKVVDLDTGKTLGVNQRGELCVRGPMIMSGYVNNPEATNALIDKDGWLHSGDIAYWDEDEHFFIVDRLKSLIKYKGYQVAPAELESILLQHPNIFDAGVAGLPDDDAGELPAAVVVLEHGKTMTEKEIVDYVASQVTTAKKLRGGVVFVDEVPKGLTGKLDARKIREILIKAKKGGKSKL
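Purified P. pyralis luciferase, 10 nM final, with Km-level 10 uM D-luciferin and 10 uM ATP in 50 mM Tris acetate pH 7.5, 10 mM Mg acetate, 0.01% Tween-20, 0.05% BSA; 6-point qHTS titration about 60 µM downward; luminescence read.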
KinaseGlo FLuc = counter-screen: inhibitors of Kinase-Glo firefly luciferase; AID 1379; 200,000 tested, 0.28% active; Kinase-Glo luciferase, ATP luminescence, 8 min; Potency, µM (top dose mostly 38.3 µM), for inactives: top-dose activity change, negative = inhibition, hits mostly inhibitors; Q27757; further: on the % scale 0 is the no-effect control and ±100 the full control effect; nearly all actives have a fitted effect of over 60% in size
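Recombinant Kinase-Glo luciferase, 10 uM ATP (linear range), luciferin; imidazole pH 7.2 / KCl / MgCl2 / Tween / BSA buffer; 8 min RT; luminescence.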
SMN2 splice up = increases expression of the SMN2 splice variant | HEK293 SMN2-luciferase splicing reporter, luminescence, 30-36 h | Potency, µM (titrated, usually from 46.1 µM), without a hit: top-dose activity change, positive = activation, hits mostly activators | 210,000 tested, 2.8% active | AID 1458; further: % of control where 0% means no effect; nearly all actives have a fitted effect of over 55% in size
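qHTS luciferase splicing reporter: luminescence rises when SMN2 exon 7 is included in transfected HEK293 cells. Compound exposure lasted 30-36 h at 37C, with 4.5 mM final sodium butyrate as control, followed by a ONE-Glo read.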
ELG1 genotox = induces genotoxicity in HEK293T cells with luciferase-tagged ELG1; HEK293T ELG1-luciferase reporter, luminescence, 16 h; Potency, µM (series often up to 46 µM), without a hit: at the highest dose activity change, positive = activation, actives largely listed as activators; 330,000 tested, 1.3% active; further: % of control where 0% means no effect; nearly all actives have a fitted effect of over 60% in size
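Step 1: seed 2,000 HEK293T ELG1-luciferase cells per well. Step 2: add compound or DMSO, incubate 16 hr at 37 °C. Step 3: ONE-Glo, 30 min at room temperature, read luminescence.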
Rab9 promoter act = activators of Rab9 promoter; 320,000 tested, 2.8% active; Potency, µM (doses to about 9.22 µM), for inactives: at the highest dose activation, negative = inhibition, most hits filed as activators; Huh7 Rab9 promoter-luciferase reporter, luminescence, 24 h; further: % of control where 0% means no effect; nearly all actives have a fitted effect of over 60% in size
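Huh7 reporter line, Rab9 promoter upstream of luciferase. Compound exposure 24 h at 37 °C in reduced-serum medium with 10% FBS. Read-out: luminescence.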
NPC1 prom act = NPC1 promoter activation; Huh7 NPC1 promoter luciferase reporter, 24 h; Potency, µM (top dose mostly 9.22 µM), inactives show top-dose activation, actives largely listed as activators; 320,000 tested, 2.4% active; further: % of control where 0% means no effect; nearly all actives have a fitted effect of over 60% in size
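In 1536-well qHTS, Huh7 cells harboring an NPC1 promoter–luciferase construct received compound for 24 h; activation was quantified by luminescence following luciferase reagent addition.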
Active calls of the source: *; ? = inconclusive; · = no result given; [ ] = remark or other dose. Shown are actives, neighbours in structure and some others; about 7.5% of the full set was active somewhere. The call rests on the fitted dose curve; in most records, active means well fitted curve in the direction sought with a large enough effect; inconclusive means small, poorly fitted or top-dose-only effect, or another doubt; inactive means no such curve, though single readings can be large; an effect the other way counts as inactive or inconclusive. Potency means the concentration at half of the fitted maximal effect.

SMILES	FLuc counter	KinaseGlo FLuc	SMN2 splice up	ELG1 genotox	Rab9 promoter act	NPC1 prom act
CCc1ccc2oc(-c3cc(N)ccc3Cl)nc2c1	0.239µM*	-15.3%	?	2.06µM*	2.51µM*	3.98µM*
COc1ccc(-n2nc(C(=O)NCC(=O)N3CCCC3)c3ccccc3c2=O)cc1Cl	8.49µM*	·	·	-5.4%	10.9%	-2.1%
Cc1ccc(F)cc1NC(=O)CSc1nc(-c2cccs2)cc(C(F)(F)F)n1	4.0%	·	-1.0%	·	·	·
CCCN(CCC)CCNC(=O)C1CCN(c2nc3ccc(CC)cc3s2)CC1	21.3µM*	·	23.7%	·	·	·
CC(C)(C)c1ccc(C(=O)NCCc2ccccc2)cc1	0.757µM*	·	·	?	0.0891µM*	0.355µM*
CC(C)C(=O)Nc1ccc(NC(=O)c2ccccn2)cn1	6.75µM*	·	·	?	0.562µM*	0.708µM*
CN(C)c1ccc(/C=N/NC(=O)c2ccccc2O)o1	21.3µM*	-2.9%	1.2%	1.5%	4.8%	-3.0%
Cc1noc(C)c1-c1ccc2ncnc(NCc3cccc(-c4ccccc4)c3)c2c1	-15.3%	·	·	·	-3.3%	-2.1%
CCCOC(=O)c1ccc(NC(=O)c2ccccc2[N+](=O)[O-])cc1	?	2.3%	·	9.4%	?	28.0%
CC(=O)c1ccc(C(=O)N2CCCC(CNC(=O)c3ccccc3Cl)C2)cc1 (stereo unspecified)	-4.0%	·	·	5.8%	8.1%	-0.7%
CC(=O)NC(Cc1ccc(F)cc1)C(=O)NC1CCN(C(=O)NCc2ccccc2)CC1 (stereo unspecified)	-0.1%	·	·	-0.3%	-1.5%	1.3%
Cc1ccc(NC(=O)COc2ccccc2C(=O)NCCc2ccccc2)cc1	21.3µM*	·	·	-0.4%	8.8%	1.8%
CCCn1c(SCC(=O)NC2CC2)nnc1-c1cccs1	2.3%	·	·	6.7%	25.0%	4.6%
COc1ccccc1NC(=O)c1cnc(SCC(=O)N2CCOCC2)n(C)c1=O	7.57µM*	·	·	·	·	·
Cc1ccc(-c2oc3ccccc3c(=O)c2O)cc1	?	-3.4%	5.5%	23.1µM*	26.7%	25.2%
Cc1ccc(OCC(=O)NNC(=S)NC(=O)C2CC2)c(C)c1	13.5µM*	·	·	8.3%	-8.0%	-4.9%
Cc1cccc(C(=O)NCCc2nc3ccccc3n2CCC(C)C)c1	1.6%	·	-15.8%	·	·	·
COC(=O)c1cc(N=Nc2c(C)[nH]c3ccccc23)cc(C(=O)OC)c1	-1.3%	·	·	1.6%	-9.4%	0.4%
Cc1ccc(NC(=O)c2noc3c2CCCCC3)cc1	9.53µM*	-10.3%	11.2µM*	?	0.501µM*	0.562µM*
COc1ccccc1NC(=O)/C=C\c1ccco1	23.9µM*	·	·	15.2%	?	?
COc1ccc(CNC(=O)CN(Cc2ccco2)C(=O)CCC(=O)Nc2ccccn2)cc1	2.6%	·	·	-4.3%	-4.8%	-2.9%
O=c1sc2ccccc2n1CCOc1ccccc1	13.5µM*	-10.4%	?	20.6µM*	?	?
O=c1cc(-c2ccccc2)nc2cc(-c3ccco3)[nH]n12	3.38µM*	·	·	16.4%	?	21.7%
COc1ccc(OC)c(NC(=O)CSc2nc3ccccc3c(=O)n2CCNC(C)=O)c1	-0.8%	1.5%	-4.5%	-0.4%	-2.4%	-2.3%
COc1ccc(NCC(=O)N/N=C/C=C\c2ccccc2)cc1	?	-0.1%	37.9%	-1.7%	2.3%	-3.7%
SMILES	FLuc counter	KinaseGlo FLuc	SMN2 splice up	ELG1 genotox	Rab9 promoter act	NPC1 prom act
O=C(NCCN1C(=O)C2C3C=CC(C3)C2C1=O)Nc1ccc(Br)cc1 (stereo unspecified)	10.7µM*	3.4%	11.2µM*	8.2µM*	2.24µM*	3.16µM*
Cc1ccc(O)c(C(=O)/C=C/c2ccc3c(c2)OCCCO3)c1	5.36µM*	?	?	?	?	?
COC(=O)c1ccc(OCC(O)CNCC(c2ccc(OC)cc2)N(C)C)c(OC)c1 (stereo unspecified)	-10.3%	·	·	3.9%	6.4%	0.8%
Cc1ccc(-c2cc(C(=O)n3cnc4ccccc43)c3ccccc3n2)cc1C	3.01µM*	-4.1%	21.3%	11.7%	?	?
Cc1ccccc1C(=O)Nc1ccc(N(C)C)c2ccccc12	?	·	·	-5.6%	13.2%	13.6%
Cc1ccc(NCc2nc3ccccc3n2C)cc1C	4.78µM*	·	·	?	2.82µM*	3.55µM*
Cc1cccc(C(=O)NCC(=O)OCC(=O)c2cc(C)n(CC3CCCO3)c2C)c1 (stereo unspecified)	21.3µM*	-5.6%	7.8%	?	21.6%	15.1%
COc1ccc(C(=O)O)c(OC)n1	-2.1%	·	·	-8.3%	-27.3%	12.0%
COc1cc(NC(=O)C2CC2)c(OC)cc1NC(=O)c1ccco1	1.1%	·	·	-0.7%	-0.9%	-3.7%
COc1cc(C(=O)NC2CCN(CC(=O)Nc3cccc(C)c3C)CC2)cc(OC)c1OC	0.2%	·	·	1.2%	9.4%	1.1%
O=C(O)c1cccc(S(=O)(=O)Nc2cccc3ccccc23)c1	23.9µM*	·	·	4.0%	22.8%	16.6%
CCN(CC)CCNC(=O)c1ccc(-n2c(-c3ccccc3)cc3c2CCCC3)cc1	-9.7%	·	·	·	·	·
COc1ccc2oc(=N)c(C(=O)Nc3ccccc3)cc2c1	0.953µM*	-15.9%	12.6µM*	?	3.16µM*	?
CC(C)C(=O)Nc1ccc(NC(=O)c2cccnc2)cn1	0.2%	-1.3%	2.4%	5.0%	-0.3%	-5.6%
N#Cc1ccc(-c2csc(N3CCC(C(N)=O)CC3)n2)cc1	-9.8%	·	·	·	·	·
CN(Cc1ccc(F)cc1)C(=O)CCc1nnc(-c2ccccc2)o1	16.9µM*	-0.3%	·	?	?	?
OCCc1c[nH]c2ccc(C(F)(F)F)cc12	7.8%	·	·	3.0%	2.1%	-6.4%
Cc1cnc(NC(=O)c2cc3ccccc3o2)s1	0.536µM*	-11.1%	2.24µM*	?	?	1.41µM*
Cc1cc(C(=O)CN2C(=O)C(=O)N(Cc3ccccc3)C2=O)c(C)n1-c1ccccc1F	19µM*	3.6%	-0.9%	1.6%	-2.9%	0.0%
Cc1ccc(CNC(=O)CCCCCNC(=O)N2CCn3c2nc2ccccc23)cc1	15.1µM*	·	·	0.0%	-0.5%	-2.1%
Cc1c(C(=O)N2CCCCC2)c(S(=O)(=O)NCCc2ccc(Cl)cc2)c(C)n1C	-1.2%	·	·	-1.6%[9.26 µM]	-3.1%	2.0%
COc1cc(CNc2ccc(CNc3ncn[nH]3)cc2)cc(Cl)c1OCc1ccccc1	0.2%	-0.2%	·	-1.0%	18.5%	12.2%
COc1cc(/C=N/NC(=O)C2COc3ccccc3O2)ccc1O (stereo unspecified)	?	·	·	-3.6%	-1.4%	0.9%
COc1ccc(OC)c(NC(=O)Cn2c(C)nc3ccccc3c2=O)c1	9.53µM*	0.2%	·	?	19.0%	3.16µM*
O=C(Nc1noc2ccccc12)c1cccc(F)c1	2.39µM*	·	?	·	·	·
Cc1c(CCC(=O)O)c(=O)oc2cc(OCc3ccccc3Br)ccc12	?	·	·	-3.0%	-3.5%	-3.6%

Screening data from PubChem BioAssay.
